A selection: hits, their analogues and other compounds. The true share with any hit is near 2.2%.
MEX-5 binding = C. elegans MEX-5 TCR-2 RNA binding activity. 300,000 tested, 0.38% active. AID 1832. activity score (negative = inhibition of binding), % at 10 µM. MEX-5/FITC-TCR2 RNA binding, fluorescence polarization; stronger effect = lower value. Q9XUB2;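 active means inhibition past about -25% in most replicates, and total fluorescence under double the plate's negative control median, limit read from the data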;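 further: 0% = DMSO and -100% = 5 µM competing unlabeled TCR2 RNA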
JMJD2C inh = human JMJD2C demethylase inhibition. Q9H3R0. GST-JMJD2C(1-420) H3K9me3 demethylation, DELFIA europium. inhibition, % at 2.35 µM. 330,000 tested, 0.069% active;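 active means more than half of a compound's replicate wells show inhibition beyond 50%, single wells judged on their own value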;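 further: signal counts dimethyl H3K9 product captured on neutravidin plate; 0% = median of DMSO wells and 100% = 0.3 times that DMSO median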
VLA-4 inh = inhibition in a human VLA-4 binding assay. inhibition, % (about 7 µM as worked out from the volumes in the protocol). 330,000 tested, 0.2% active. VLA-4 expressing cells, ligand binding flow cytometry; in the data active means inhibition above about 50%
Target sequence (P13612 whole entry, looked up): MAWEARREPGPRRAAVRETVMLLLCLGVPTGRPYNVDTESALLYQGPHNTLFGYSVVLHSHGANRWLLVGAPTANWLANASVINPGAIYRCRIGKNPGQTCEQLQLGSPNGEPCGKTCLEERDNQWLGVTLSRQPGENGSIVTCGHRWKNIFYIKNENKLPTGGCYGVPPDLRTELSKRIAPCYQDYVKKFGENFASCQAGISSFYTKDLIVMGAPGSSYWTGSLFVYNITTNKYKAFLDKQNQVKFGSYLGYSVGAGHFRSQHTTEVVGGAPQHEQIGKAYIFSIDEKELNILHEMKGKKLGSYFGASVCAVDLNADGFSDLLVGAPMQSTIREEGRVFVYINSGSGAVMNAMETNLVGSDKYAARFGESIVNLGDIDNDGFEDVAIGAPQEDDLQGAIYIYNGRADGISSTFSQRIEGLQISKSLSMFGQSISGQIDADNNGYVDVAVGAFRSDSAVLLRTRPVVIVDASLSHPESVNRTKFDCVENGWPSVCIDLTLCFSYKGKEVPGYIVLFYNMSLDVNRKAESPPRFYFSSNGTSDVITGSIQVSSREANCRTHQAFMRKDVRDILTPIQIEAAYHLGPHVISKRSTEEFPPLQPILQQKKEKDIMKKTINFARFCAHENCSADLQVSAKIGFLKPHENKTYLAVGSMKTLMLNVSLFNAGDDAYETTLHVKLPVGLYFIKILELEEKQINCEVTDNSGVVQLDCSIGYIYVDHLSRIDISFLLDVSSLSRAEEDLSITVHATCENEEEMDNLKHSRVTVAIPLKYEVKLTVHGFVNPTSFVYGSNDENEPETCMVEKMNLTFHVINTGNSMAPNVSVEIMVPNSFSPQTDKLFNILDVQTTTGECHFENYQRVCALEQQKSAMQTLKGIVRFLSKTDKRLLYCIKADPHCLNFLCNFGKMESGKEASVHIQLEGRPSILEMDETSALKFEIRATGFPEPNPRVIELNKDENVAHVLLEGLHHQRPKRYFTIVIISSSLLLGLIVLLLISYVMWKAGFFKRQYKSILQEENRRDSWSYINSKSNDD
m5-HT2A agonist = mouse HTR2A agonism via beta-arrestin recruitment; P35363; CHO-K1 mHTR2A beta-arrestin complementation, luminescence; percent of 30 µM serotonin response; 360,000 tested, 0.66% active; AID 624169; activation, % at 7.6 µM;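 active means activation above a run cutoff, the mean activation of all tested compounds plus 3 SD, cut at about 14% in these data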;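 further: 0% = plate median of compound wells and 100% = 30 µM serotonin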
V-ATPase pHluor = alters yeast V-ATPase proton transport | S. cerevisiae, pHLuorin cytosolic pH fluorescence | response, % at 10 µM | 350,000 tested, 0.37% active | AID 504577; in the data active means response mostly above about 7.3%, no sharp cut-off; inactive means mostly below about 5.4%; further: actives read high
Granule exo inh = lytic granule exocytosis inhibition; inhibition, % at 10 µM; TALL-104 LAMP-1 surface exposure, flow cytometry; cells stimulated with thapsigargin and PMA; 360,000 tested, 0.66% active;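 active means inhibition above about 55%, limit read from the data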
Granule exo CP1 = blocks lytic granule exocytosis; shares compounds with Granule exo inh; inhibition, % at 10 µM; 1,500 tested, 11% active; TALL-104 cells, LAMP-1 externalization, flow cytometry; stimulated with PMA plus thapsigargin; in the data active means inhibition above about 60%;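 further: 0% = stimulated vehicle wells and 100% = unstimulated wells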
* = called active by the depositor; i = inactive; / = no result given.

SMILES	MEX-5 binding	JMJD2C inh	VLA-4 inh	m5-HT2A agonist	V-ATPase pHluor	Granule exo inh	Granule exo CP1
CCc1nccn1C(=O)c1cnn2c(C(F)F)cc(-c3ccc(C)cc3)nc12	2	-6	12	4	-2	89*	37
COc1ccccc1C(=O)N/C(=C\c1cn(C)c2ccccc12)C(=O)NCCCn1ccnc1	-6	4	27	5	1	67*	-7
O=[N+]([O-])/C=C/c1cn(Cc2ccccc2)c2ccccc12	-12	-2	18	-5	1	18	/
CCCN1CCN(CCCNC(=O)c2cc3c(s2)-c2c(C)cccc2OC3)CC1	1	-9	5	-11	-4	65*	-1
COc1ccc(CNC(=O)[C@H](C)NC(=O)C2CCN(C(=O)[C@@H](N)Cc3ccccc3)CC2)cc1	0	3	-19	7	2	2	/
COc1ccc(CN2CCC(N(CCc3ccccc3)Cc3ccccc3)CC2)c(OC)c1	-2	32	8	-7	-1	60*	1
COc1cc(CNC(C)(C)CO)cc(Br)c1OCc1ccc(Cl)cc1	1	1	17	-5	-2	22	/
CCCN(CC(=O)Nc1ccccc1C)C(=O)c1ccc(=O)n(Cc2ccccc2)n1	-2	4	-1	-8	4	-11	/
Cn1nc(C(=O)Nc2cccc(S(=O)(=O)N3CCCCC3)c2)c2ccccc2c1=O	/	/	/	-2	6	9	/
CC1Sc2ccccc2N(Cc2ccc(OC(F)(F)F)cc2)C1=O (stereo not given)	/	/	/	7	/	-3	/
CCN(CC)CCC(=O)N1C/C(=C/c2ccccc2)C(=O)/C(=C\c2ccccc2)C1	/	/	/	0	2	79*	30
CCCCCCSc1cccc(-c2nc3cc(C)ccn3c2NCc2ccccc2)c1	0	9	/	-3	0	20	/
COc1cc(C2C(C#N)=C(N)Oc3n[nH]c(-c4cccnc4)c32)ccc1OCC(N)=O (stereo not given)	-2	-9	5	3	2	0	/
Cc1ccc(-c2[nH]n3c(=O)c4c(nc3c2C)CCCC4)cc1	0	0	20	10	-1	-5	/
CC1=C(C(=O)N(C)C)CC(CC(=O)NCCCCc2ccccc2)C(=O)N1CCC1=CCCCC1 (stereo not given)	/	/	/	-7	-1	-1	/
CCOC(=O)c1c(-c2ccc(OC)cc2)oc2ccc(O)cc12	0	-2	-3	2	3	63*	-12
Cc1nc2ccccc2n1CC(O)Cn1c2ccccc2c2ccccc21 (stereo not given)	0	-6	-1	2	5	58*	-10
Cc1ccc(-c2noc(CNC(=O)c3ccc4c(c3)OCO4)n2)cc1	1	-5	-4	-3	-1	-8	/
COc1ccc(C(=O)NCC2(c3ccccc3)CCCC2)c(OC)c1	0	18	5	-2	3	88*	6
COc1ccc(C(C)(O)c2nc(-c3ccc(F)cc3OC)cs2)cc1 (stereo not given)	/	/	/	3	/	1	/
O=C(NC1CCN(Cc2ccccc2)CC1)c1cn(-c2ccccc2)nc1-c1cccnc1	1	-5	-2	-14	-1	0	/
Cn1nc(C(=O)OCC(=O)Nc2ccc(SC(F)F)cc2)c2ccccc2c1=O	/	-7	-4	2	3	-13	/
Cn1c(=O)c(N)c2c3c(c(Br)ccc31)C(=O)c1ccccc1-2	-39*	-2	-1	-2	-2	86*	68*
CN(C)CCn1c(=N)n(CC(O)c2ccc(Cl)c(Cl)c2)c2ccccc21 (stereo not given)	0	-5	7	-5	-3	85*	-13
CCOC(=O)c1c(N2CCN(c3ccccc3)CC2)cc(C)nc1C	-1	-5	8	-4	0	62*	-14
SMILES	MEX-5 binding	JMJD2C inh	VLA-4 inh	m5-HT2A agonist	V-ATPase pHluor	Granule exo inh	Granule exo CP1
O=C(CSc1nnnn1-c1cccnc1)Nc1ccccc1F	-2	10	-7	-5	0	-2	/
Cc1nc2ccccc2n(CC(=O)Nc2cc(Cl)cc(Cl)c2)c1=O	-11	-1	4	-2	3	1	/
c1ccc(-c2csc3ncnc(N4CCN(Cc5ccc6c(c5)OCO6)CC4)c23)cc1	0	-12	i	0	2	76*	-4
COc1ccc(OC)c(-c2csc(NC(=O)c3ccc(F)cc3)n2)c1	3	1	7	-2	-2	80*	-4
O=C(Nc1ccc(CN2CCCCC2)cc1)Nc1ccccc1Cl	2	-2	6	-5	-3	8	/
Cc1oc(=O)c(NC(=O)c2ccc(Cl)cc2)cc1C(=O)c1ccccc1	-6	7	23	3	-1	103*	-9
Cc1ccc(N2CCN(S(=O)(=O)c3ccc4oc(=O)ccc4c3)CC2)c(C)c1	-1	29	-7	3	-3	86*	-13
c1ccc(CN2CCN(C3CCCSc4ccccc43)CC2)cc1 (stereo not given)	1	-17	-2	-6	2	60*	-13
CCCCNC(=O)c1cc2c(=O)n(CC)c3ccccc3c2s1	0	-11	4	4	1	60*	-11
Cc1cc(-c2csc3ncnc(N4CCN(C)CC4)c23)cc(C)c1C	0	-1	-6	-12	-2	96*	1
CCOc1ccc(S(=O)(=O)N2CCCC(C(=O)Nc3cccc(C)c3)C2)cc1 (stereo not given)	0	11	14	5	-4	63*	-13
Cc1cc(C(=O)N(C)CC(=O)Nc2ccccc2C(F)(F)F)c(C)o1	0	-1	18	-4	1	62*	-14
CCN(CC)CCNc1ncnc2c1sc1nc(N3CCCC3)c3c(c12)CC(C)(C)OC3	2	-6	18	-7	0	56*	1
CCc1cc2cccc(C)c2nc1SCC(=O)NC1CCCC1	-3	-11	5	-3	5	25	/
COc1cc(-c2cc(=O)c3c(O)cc(O)cc3o2)ccc1O	1	-7	7	-3	/	-1	/
Cc1cc2oc(=O)cc(CN(C)Cc3ccccc3)c2cc1C(C)C	0	0	-3	-4	-2	69*	4
CCN(CC)CCCC(C)NC(=O)c1c(NC(=O)c2ccccc2)sc2c1CCCC2 (stereo not given)	4	2	4	-11	5	78*	-3
c1ccc(Oc2nc(-c3cccnc3)nc3ccccc23)cc1	0	9	-2	-7	5	83*	-3
CN(C(=O)c1ccc2c(c1)C(=O)N(CCC1=CCCCC1)C2=O)C1CCCCC1	0	-7	22	-1	-4	4	/
Cc1ccccc1C(=O)O/N=C(\N)c1ccccc1	1	-5	1	5	4	-11	/

Assay outcomes (PubChem)
